Bioassay records from PubChem.
This is one part of a sample in which hits are shown more often than they occur.
CHX counter = affects cycloheximide protein synthesis inhibition readout, counter-screen; hit rate 12% among 300,000; cell reporter, cycloheximide protein synthesis inhibition counterscreen; max response, %; in the data active = max response mostly above about 13%, no sharp cut-off; inactive = mostly below about 14%; also: read at 38.3 µM for the half of the compounds with a filed dose; 0% is about no effect
LmPK inhibitor = blocks Leishmania mexicana pyruvate kinase activity; Q27686; AID 1721; purified LmPK, Kinase-Glo ATP luminescence, 1 h; hit rate 0.37% among 290,000; Potency, µM (series often up to 57.5 µM), for the others: at the highest dose activity change, negative = inhibition, actives largely listed as inhibitors; also: potency is read from the fitted curve at half-maximal effect; % is scaled to controls: 0 for no effect and ±100 for the full control effect
Target sequence (Q27686 whole entry, looked up): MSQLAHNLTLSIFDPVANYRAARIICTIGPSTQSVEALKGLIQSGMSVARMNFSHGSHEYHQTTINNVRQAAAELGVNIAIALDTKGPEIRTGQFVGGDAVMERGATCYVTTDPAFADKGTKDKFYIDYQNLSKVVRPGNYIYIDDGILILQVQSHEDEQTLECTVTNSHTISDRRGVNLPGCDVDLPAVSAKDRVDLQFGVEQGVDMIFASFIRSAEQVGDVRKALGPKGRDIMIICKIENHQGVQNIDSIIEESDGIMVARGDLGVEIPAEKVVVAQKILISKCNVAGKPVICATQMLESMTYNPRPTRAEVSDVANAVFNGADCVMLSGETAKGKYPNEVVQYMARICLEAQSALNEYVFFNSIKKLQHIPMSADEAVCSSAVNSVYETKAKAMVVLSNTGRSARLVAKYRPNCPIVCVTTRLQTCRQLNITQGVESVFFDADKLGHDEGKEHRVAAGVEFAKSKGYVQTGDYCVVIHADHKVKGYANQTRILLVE
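Screened at intermediate enzyme activity to detect both inhibitors and activators: LmPK at 0.1 nM, with a 0.5 nM enzyme column as activation reference. PEP 0.5 mM, ADP 0.1 mM; ATP detected by luminescence after 1 h.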
RE007 growth inh = less growth of the S. pombe RE007 Vpr strain; hit rate 0.21% among 360,000; S. pombe RE007 Vpr strain, BacTiter-Glo ATP luminescence, 24 h; Potency, µM (series often up to 92.2 µM), inactives show at the highest dose activity change, negative = less growth, actives largely listed as inhibitors; active = well fitted falling curve with a large enough effect; inconclusive = small, poorly fitted or top-dose-only effect; inactive = no such curve, though single readings can be large or run the other way; also: potency is read from the fitted curve at half-maximal effect; % is scaled to controls: 0 for no effect and ±100 for the full control effect; nearly all actives have a fitted effect of over 50% in size
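Fission yeast strain RE007, carrying one chromosomally integrated HIV-1 vpr copy, was seeded at OD 0.01 in PMG+AL medium with 23 nL pinned compound. After 24 h at 30 °C and 99% humidity, viability was read by BacTiter-Glo luminescence.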
FBPA Giardia inh = inhibitors of Giardia lamblia fructose-1,6-bisphosphate aldolase | purified Giardia FBPA | Potency, µM (titrated, usually from 59.6 µM), for the others: top-dose activity, negative = inhibition, actives largely listed as inhibitors | hit rate 0.71% among 290,000; also: potency is read from the fitted curve at half-maximal effect; % is scaled to controls: 0 for no effect and ±100 for the full control effect; nearly all actives have a fitted effect of over 55% in size
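40 nM FBPA preincubated 10 min at RT with compound (up to 57.5 uM final), then substrate plus GAPDH/TPI/NAD/arsenate coupling and diaphorase/resazurin added. Fluorescence read after 20 min at RT, 525/598 nm.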
Tb PYK inh = blocks Trypanosoma brucei pyruvate kinase | hit rate 0.12% among 410,000 | TbPYK enzyme, Kinase-Glo Plus ATP luminescence, 45 min | Potency, µM (highest dose often 76.8 µM), for inactives: at the top dose activity, negative = inhibition, most hits filed as inhibitors | Q57TT1; also: potency is read from the fitted curve at half-maximal effect; % is scaled to controls: 0 for no effect and ±100 for the full control effect; nearly all actives have a fitted effect of over 50% in size
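Glycolytic pyruvate kinase of T. brucei was incubated with substrate, test compound and 130 uM ADP for 45 minutes at room temperature. Luminescent Kinase-Glo Plus signal was measured after 10 minutes.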
Shiga inhibitor = blocks Shiga toxin action in Vero cells; inhibition, % at 38.7 µM; hit rate 9.2% among 290,000; Vero cells, Shiga toxin protein synthesis inhibition reporter; in the data active = inhibition mostly above about 28%, no sharp cut-off; inactive = mostly below about 43%; also: 0% is about no effect
An asterisk follows results filed as active; i = inactive; u = inconclusive; x = not tested or not shown; + = active, no number; [ ] = remark or other dose. Unless noted, calls follow the shape of the dose curve; as a rule, active = well fitted curve in the direction sought with a large enough effect; inconclusive = small, poorly fitted or top-dose-only effect, or another doubt; inactive = no such curve, though single readings can be large; an effect the other way counts as inactive or inconclusive.

SMILES	CHX counter	LmPK inhibitor	RE007 growth inh	FBPA Giardia inh	Tb PYK inh	Shiga inhibitor
COC(=O)c1ccc(NC(=O)CC2C(=O)N(c3ccccc3)C(=O)N2Cc2cccs2)cc1 (centres undefined)	x	x	x	x	-3.5%	x
COc1ccc(C(=O)NCC(c2ccc3c(c2)OCO3)N2CCOCC2)cc1OC (centres undefined)	x	x	x	x	-14.6%	x
COc1ccc(-c2sc3ccccc3c2-c2ccc(O)cc2)cc1	x	x	-49.8%	x	2.8%	x
CCCn1cnc2cc(NCc3ccccn3)ccc21	36.7*	1.2%	-6.4%	u	-7.9%	85.3*
CCOc1ccc(-c2nc(CCl)cs2)cc1OC	16.9*	-6.5%	-4.3%	-9.7%	-3.9%	40.5
O=C(NCc1ccccc1)c1ccccc1NC(=O)C1CCCCC1	7.5	-6.2%	9.4%	x	2.1%	7.9
CN(C)C(=O)Oc1ccc(Cl)c2ccccc12	5.0	0.4%	8.5%	-21.1%	4.9%	15.2
Cc1ccc(NC(=O)Nc2cccnc2)cc1Cl	37.5*	8.2%	6.8%	5.9%	-1.9%	62.6*
Nc1nc(-c2cccs2)c(-c2cccs2)s1	-1.9	-0.6%	-0.2%	-2.2%	1.1%	-5.7
CCOc1ccc2c(c1)C(=NNC(=O)c1ccccn1)c1cc(OCC)ccc1-2	x	x	-2.0%	x	-0.3%	x
COCCN(CCOC)C(=O)c1cc2c(=O)n3ccccc3nc2s1	33.7*	6.5%	-0.3%	-20.8%	-5.8%	22.7
O=c1[nH]c(=S)n(C2CC2)c(O)c1C=Nc1ccc2c(c1)OCO2	13.8*	3.6%	40.6%	-23.3%	-2.6%	36.9
C/C(CC(=O)N1CCCC1)=N\NC(=O)c1cc2ccccc2cc1O	14.1	9.0%	-0.6%	12.6µM*	-0.2%	47.5
CCOc1ccccc1C(=O)Nc1ccc(S(=O)(=O)Nc2onc(C)c2C)cc1	x	x	x	x	-1.3%	x
CC(=O)c1ccc(NS(=O)(=O)c2c(C)cc(C)cc2C)cc1	37.7*	-4.5%	0.3%	-13.2%	2.9%	73.1*
CCCc1nc2c(sc3nc4c(cc32)COC(C)(C)C4)c(=O)n1Cc1ccco1	0.9	-1.0%	5.8%	-5.9%	-27.4%	-3.6
CC1(C(=O)NCCN2CCOCC2)C=CC2(CCCCC2)N1C(=O)c1ccccc1 (centres undefined)	26.4*	-5.9%	-14.1%	-0.1%	1.6%	32.8
COc1ccc(C(C)(NC(C)=O)c2nc(-c3cccc(NC(C)=O)c3)cs2)cc1 (centres undefined)	x	x	0.2%	x	-5.9%	x
Cc1csc(NC(=O)c2cnc3ccccc3n2)n1	8.4*	0.9%	-5.1%	-18.3%	4.1%	21.6
CCOC(=O)c1ccc(N2C(=O)CC(N3CCCC(C)C3)C2=O)cc1 (centres undefined)	-2.3	1.8%	3.16µM*	20.1%	-0.1%	-15.7
Cc1ccnc(NC(=O)c2sc3ccccc3c2Cl)c1	42.2*	-14.5%	-9.3%	-0.2%	-12.0%	89.2*
COc1ccc(C(=O)NCc2ccc3c(c2)cc(C)n3C)cc1	-0.5	5.0%	5.8%	3.0%	3.0%	9.7
CCCNC(=O)Cc1c(C)oc2ccccc12	1.3	3.3%	-2.0%	4.7%	1.3%	-12.6
O=C(OCc1cncs1)c1ccccc1Cl	13.2	-0.8%	4.6%	2.1%	-3.6%	16.7
c1ccc(CCNc2nc(-c3ccncc3)cs2)cc1	29.0*	-8.2%	-1.9%	1.7%	0.6%	51.9
SMILES	CHX counter	LmPK inhibitor	RE007 growth inh	FBPA Giardia inh	Tb PYK inh	Shiga inhibitor
Cc1ccc(C(=O)Nc2cccnc2Cl)cc1Cl	34.8*	-1.6%	32.8%	12.7%	-0.5%	x
Cc1ccc(-c2onc3ccc(C=O)cc23)cc1	58.7*	-7.0%	u	-3.3%	-2.6%	98.6*
Cc1csc(NC(=O)/C=C/c2ccco2)n1	25.2*	-10.2%	4.3%	-7.0%	-6.8%	34.7*
CC(=O)c1ccc(NC(=O)c2ccccc2Sc2ncnc3sc(C)c(C)c23)cc1	17.5*	1.4%	-4.1%	-0.3%	2.2%	+
CN(C(=O)CSc1nnc(-c2ccc([N+](=O)[O-])cc2)o1)C1CCCCC1	x	x	x	x	-7.7%	x
CCOC(=O)c1cc(C)n(CC2CCC(C(=O)Nc3ccc(C(C)=O)cc3)CC2)c1C (centres undefined)	x	x	x	x	8.3%	x
O=C(Nc1ccc2oc(-c3ccccc3F)nc2c1)c1ccccc1Cl	x	x	x	x	1.4%	x
CCOC(=O)c1sc(NC(=O)c2cncc(Br)c2)nc1C	15.0	-3.6%	x	6.3%	x	56.5*
COc1ccc(C(=O)Oc2ccc(/C=N/O)cc2)cc1	74.0*	0.9%	-6.9%[3.69 µM]	9.3%	x	83.0*
COCCNC(=O)c1cccc(OC2CCN(Cc3cccc(C(C)=O)c3)CC2)c1	1.3	-3.1%	0.3%	3.4%	2.2%	3.9
COc1cccc(C(=O)N2c3nc(-c4ccco4)nn3C3(CCCCC3)[C@@H]3CCCC[C@@H]32)c1	x	x	x	x	-18.2%	x
Cc1cc2nnc(SCc3ccc4c(c3)OCO4)n2c2ccccc12	x	x	-1.3%	x	-5.3%	x
COc1ccccc1OC(C)C(=O)Nc1ccc(-c2nc3ccccc3s2)cc1 (centres undefined)	x	x	x	x	-3.2%	x
Cc1nc2ccc([N+](=O)[O-])cc2nc1C	12.0	4.2%	4.3%	4.6%	0.0%	-15.9
O=C(NCCc1ccccn1)c1cncc(Br)c1	19.6*	-3.1%	12.6%	16.0%	34.4%	37.1
COc1ccc(OC)c2sc(NC(=O)c3ccc(Cl)s3)nc12	4.1	4.0%	-1.0%	19.3%	3.0%	5.1
Cc1ccc(SCc2cn3c(C)csc3n2)cc1	44.1*	u	i	-23.2%	6.2%	74.0*
COc1ccc(NC(=O)c2cccc(NC(=O)c3ccccc3)c2)cc1	17.9*	-7.0%	2.7%	1.2%	-0.3%	24.8
COc1ccccc1NC(=O)Cn1nnc(-c2ccccc2NC(=O)c2cc3ccccc3oc2=O)n1	39.3*	-5.5%	11.9%	1.5%	-8.2%	80.1*
COc1ccc(-n2c(N)c(C(=O)NCc3ccco3)sc2=S)cc1	-6.4	3.9%	11.9%	-20.6%	3.5%	-15.3
NC1=NC(=O)/C(=C/c2cn(Cc3ccccc3)c3ccccc23)S1	23.8*	3.8%	0.9%	-28.5%	u	62.4*
O=C(CSc1nc2ccccc2n1CCc1ccccc1)c1ccc(O)c(O)c1	12.3*	17.0%	3.0%	u	u	16.3
CCCCC(=O)NC(=S)Nc1cccc(C(=O)O)c1	9.2	-0.2%	-10.0%	3.3%	14.1%	60.4*
Cc1ccc2oc(C(=O)Nc3ccc(S(=O)(=O)N4CCCCC4C)cc3)cc(=O)c2c1 (centres undefined)	x	x	x	x	-0.3%	x
CSc1ncccc1C(=O)Nc1nc2c(C)cccc2s1	9.3	2.5%	-14.2%	4.6%	-8.8%	22.3
O=C(NCc1ccccc1Br)C1CCCN(C(=O)N2CCOc3ccccc32)C1 (centres undefined)	x	x	x	x	-13.9%	x
